Source: PubChem BioAssay (NCATS)
Inconclusive results are not listed. Active and inactive are the calls of the source. Unless noted, calls come from the whole dose curve; as a rule, active = well fitted curve in the direction sought with a large enough effect; inconclusive = small, poorly fitted or top-dose-only effect, or another doubt; inactive = no such curve, though single readings can be large; an effect the other way counts as inactive or inconclusive. Numbered stars: 1 amine (or outer) side, 2 acyl side, 3 side chain; on linkers, the order of the positions; unused ones are H or OH. Bridge positions count the residues as written; N and C are the ends. Square brackets hold non-standard residues; d marks the D form. Peptide text beside a SMILES is read from it. * marks the point of attachment. ξ: configuration not given here. ΔAla(Z-3-ureido) = NC(=O)N/C=C(\N)C(=O)O; X1 = NC1=NCCC(C(N[*:1])C(=O)[*:2])N1; ξβ3hOrn = NCCCC(N)CC(=O)*; Orn = NCCC[CH](N)C(=O)O; Dap = NC[CH](N)C(=O)O

Legend:
[1] = S16 Schwann cell PMP22 intronic element beta-lactamase assay (AID 624044; calls by dose curve; note: nearly all actives have a fitted effect of over 15% in size; note: potency is the fitted concentration of half-maximal effect)
Procedure, shortened: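 Beta-lactamase reporter under a PMP22 intronic regulatory element in stable S16 rat Schwann cells; 24 h compound exposure. 460 nm blue signal normalized between DMSO (0%) and potassium clavulanate, with 535 nm FRET tracking viability; curves classed by r2 and response.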

[2] = test system: CP260; assay: qHTS profiling for inhibitors of Plasmodium falciparum proliferation (AID 504749); note: nearly all actives have a fitted effect of over 60% in size; note: potency is the fitted concentration of half-maximal effect; details: P. falciparum in erythrocytes, SYBR Green DNA, 72 h; series mostly up to 28.7 µM
Procedure, shortened: (§1)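 SYBR Green fluorescence of parasite DNA, read after lysis and overnight dark incubation, measured growth over 72 h in erythrocyte culture at 0.3% parasitemia and 2.5% hematocrit. Data normalised to DMSO and 0.29 uM artemisinin, with plate-drift correction.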

[3] = S16 Schwann cell viability assay (CellTiter-Glo assay) (AID 624031); note: nearly all actives have a fitted effect of over 70% in size; note: potency is the fitted concentration of half-maximal effect
Procedure, shortened: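 Counter-screen for cytotoxicity: parental S16 rat Schwann cells lacking the PMP22 reporters, treated 24 h with compound, viability from cellular ATP by CellTiter-Glo luminescence, normalized to DMSO (0%) and no-cell wells.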

[4] = test system: 3D7; assay: qHTS profiling for inhibitors of Plasmodium falciparum proliferation (AID 504749); note: nearly all actives have a fitted effect of over 60% in size; note: potency is the fitted concentration of half-maximal effect; details: P. falciparum in erythrocytes, SYBR Green DNA, 72 h; series mostly up to 28.7 µM
Procedure, shortened: as §1

[5] = test system: DIV14; assay: as above; details: P. falciparum in erythrocytes, SYBR Green DNA, 72 h; series mostly up to 28.7 µM
Procedure, shortened: as §1

[6] = test system: DIV17; assay: as above; details: P. falciparum in erythrocytes, SYBR Green DNA, 72 h; series mostly up to 28.7 µM
Procedure, shortened: as §1

[7] = test system: GB4; assay: as above; details: P. falciparum in erythrocytes, SYBR Green DNA, 72 h; series mostly up to 28.7 µM
Procedure, shortened: as §1

[8] = test system: ICS; assay: as above; details: P. falciparum in erythrocytes, SYBR Green DNA, 72 h; series mostly up to 28.7 µM
Procedure, shortened: as §1

[9] = test system: W2; assay: as above; details: P. falciparum in erythrocytes, SYBR Green DNA, 72 h; series mostly up to 28.7 µM
Procedure, shortened: as §1

[10] = biological target: Cytochrome P450 3A4 (Homo sapiens) (UniProt P08684); assay: qHTS Assay for Inhibitors and Substrates of Cytochrome P450 3A4 (AID 884); note: nearly all actives have a fitted effect of over 50% in size; note: potency is the fitted concentration of half-maximal effect
Chain of Cytochrome P450 3A4 (Homo sapiens) (P08684 whole entry, looked up): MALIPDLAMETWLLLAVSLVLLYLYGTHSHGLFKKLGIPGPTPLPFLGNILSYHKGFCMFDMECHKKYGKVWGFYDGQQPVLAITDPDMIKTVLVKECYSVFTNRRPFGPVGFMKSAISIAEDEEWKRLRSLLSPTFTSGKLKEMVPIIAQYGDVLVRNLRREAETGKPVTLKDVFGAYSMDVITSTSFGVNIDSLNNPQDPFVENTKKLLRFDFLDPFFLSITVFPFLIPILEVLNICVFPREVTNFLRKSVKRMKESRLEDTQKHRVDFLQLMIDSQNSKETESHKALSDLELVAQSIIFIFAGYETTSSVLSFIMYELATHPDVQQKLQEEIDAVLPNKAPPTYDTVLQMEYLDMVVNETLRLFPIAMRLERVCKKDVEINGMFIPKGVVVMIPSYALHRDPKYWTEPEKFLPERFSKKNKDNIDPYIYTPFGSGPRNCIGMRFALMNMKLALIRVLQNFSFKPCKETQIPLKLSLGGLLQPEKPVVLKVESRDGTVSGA
Procedure, shortened: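 Luminescent readout of luciferin produced by CYP3A4 (20 nM) dealkylation of Luciferin-PPXE, 25 uM (its KM). NADPH-driven reaction ran 60 min at RT after 10 min compound preincubation; data scaled to 57 uM ketoconazole as 100% inhibition.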

[11] = Confirmation and Secondary Assay for Modulators of Hemoglobin Beta Chain Splicing at IVS2 654 locus (AID 910);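 note: HeLa cells stably carrying EGFP split by mutant beta-globin IVS2-654 intron; per-well total GFP intensity by laser scanning cytometry after 2-day treatment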
Procedure, shortened: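 Readout: per-well total peak green fluorescence (488 nm ex, 500–520 nm em) from objects 5–250 µm, reflecting correct splicing of an EGFP-654 reporter. Compounds were applied for 2 days at 37 °C to overnight-plated HeLa EGFP-654 cells; controls were DMSO and 500 nM IVS2-654 PNA.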

[12] = biological target: DNA dC->dU-editing enzyme APOBEC-3G (Homo sapiens) (UniProt Q9HC16); assay: qHTS for inhibitors of Vif-A3G interactions: Validation (AID 588379)
Chain of DNA dC->dU-editing enzyme APOBEC-3G (Homo sapiens) (Q9HC16 whole entry, looked up): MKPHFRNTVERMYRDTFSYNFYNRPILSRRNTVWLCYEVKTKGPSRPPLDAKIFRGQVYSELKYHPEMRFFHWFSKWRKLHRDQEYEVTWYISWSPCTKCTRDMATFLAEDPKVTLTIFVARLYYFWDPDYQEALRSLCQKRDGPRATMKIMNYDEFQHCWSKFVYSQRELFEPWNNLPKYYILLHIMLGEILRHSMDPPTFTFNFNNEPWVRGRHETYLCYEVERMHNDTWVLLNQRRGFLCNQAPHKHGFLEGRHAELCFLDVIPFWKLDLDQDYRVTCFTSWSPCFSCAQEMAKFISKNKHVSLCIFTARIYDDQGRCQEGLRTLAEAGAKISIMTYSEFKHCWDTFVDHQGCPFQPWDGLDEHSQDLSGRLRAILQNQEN
Procedure, shortened: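 Yellow fluorescence (Ex 488, Em 500-530) of Vif-coexpressing HeLa A3G-eYFP cells, scanned by Acumen cytometer, reports blocked A3G degradation. Cells plated at 700/well overnight at 37 deg C before compound addition, then a further overnight compound incubation at 37 deg C.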

[13] = biological target: Cytochrome P450 3A4 (Homo sapiens) (UniProt P08684); assay: qHTS Assay for Activators of Cytochrome P450 3A4 (AID 885); note: nearly all actives have a fitted effect of over 65% in size
Procedure, shortened: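 Human CYP3A4 dealkylates Luciferin-PPXE to luciferin, which luciferase detection converts to light. Substrate was at its KM (25uM), buffer 200mM KPO4, reaction 60 min at RT.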

[14] = Confirmation and Secondary Assay for Modulators of Hemoglobin Beta Chain Splicing at IVS2 705 locus (AID 930);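 note: HeLa cells stably expressing the EGFP-705 splicing reporter; GFP fluorescence per well restored by corrected splicing of the IVS2-705 intron in EGFP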
Procedure, shortened: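 First, HeLa EGFP-705 cells are seeded at 500/well in Optimem with 2% FCS and left overnight. Next, compound or DMSO is added for 2 days. Finally wells are laser-scanned and total peak GFP intensity scored.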

Measured: Potency

COc1ccc(-c2nc3ccc(C4=C(C)CC(=O)NN4)cc3[nH]2)cc1
inactive: [1] | [2]

NCCCC(N)CC(=O)NCC1NC(=O)C(CO)NC(=O)C(N)CNC(=O)C(C2CCN=C(N)N2)NC(=O)/C(=C/NC(N)=O)NC1=O (stereo not drawn) (H-[Dap]S[Dap](ξβ3hOrn)[ΔAla(Z-3-ureido)][X1]; lactam 1-C; configuration not given here)
not listed: [10] | [11] | [12] | [13] | [14]
inactive: all other assays above

O=C(OCC1OC(OC(=O)c2cc(O)c(O)c(OC(=O)c3cc(O)c(O)c(O)c3)c2)[C@@H](OC(=O)c2cc(O)c(O)c(OC(=O)c3cc(O)c(O)c(O)c3)c2)C(OC(=O)c2cc(O)c(O)c(OC(=O)c3cc(O)c(O)c(O)c3)c2)C1OC(=O)c1cc(O)c(O)c(OC(=O)c2cc(O)c(O)c(O)c2)c1)c1cc(O)c(O)c(OC(=O)c2cc(O)c(O)c(O)c2)c1 (stereo partly specified)
inactive: [11]
active: [10] 3.98 µM | [3] 20.3 µM | [1] 22.4 µM | [4] 2 µM | [2] 3.55 µM | [5] 3.79 µM | [6] 2.69 µM | [7] 3.38 µM | [8] 2.51 µM | [9] 1.51 µM

C[C@H]1[C@H]2CC[C@H]3C4CC=C5C[C@@H](N(C)C)CC[C@]5(C)C4CC[C@]23CN1C (stereo partly specified)
inactive: [10] | [12]

COc1cccc2c1C(=O)CC(c1ccccc1)O2 (stereo unspecified)
inactive: [10] | [12]

Nc1nc2c(c(=O)[nH]1)N=C(CNc1ccc(C(=O)NC(CCC(=O)O)C(=O)O)cc1)CN2 (stereo unspecified)
inactive: [10] | [12]

COc1cc2c(C(=O)c3ccccc3)c3c4c(cc(OC)c(OC)c4c2cc1OC)CCN3C
active: [10] 1.26 µM
inactive: [13] | [12]

O=C(O)c1ccccc1-c1c2cc(Br)c(=O)c(Br)c-2oc2c(Br)c(O)c(Br)cc12
inactive: [1] | [4] | [2] | [5] | [6] | [7] | [8]

Cn1cc(O)nc1NC(=O)Nc1cccc(Cl)c1
inactive: [3] | [1] | [4] | [2] | [5] | [6] | [8] | [9]

CCC(Oc1ccccc1)C(=O)NC1C(=O)N2C1SC(C)(C)C2C(=O)O (stereo unspecified)
inactive: [3] | [1] | [4] | [2] | [6] | [7] | [8] | [9]

O=C(/C=C/c1ccccc1)c1cccs1
inactive: [10] | [12]

CC(C)CC1NC(=O)C(CCCN)NC(=O)C(C(C)C)NC(=O)C2CCCN2C(=O)C(Cc2ccccc2)NC(=O)C(CC(C)C)NC(=O)C(CCCN)NC(=O)C(C(C)C)NC(=O)C2CCCN2C(=O)C(Cc2ccccc2)NC1=O (stereo unspecified) (cyclo(FPV[Orn]LFPV[Orn]L); configuration not given here)
inactive: [10] | [11] | [14]
active: [3] 4.55 µM | [1] 12.6 µM | [2] 0.0009 µM | [7] 0.0005 µM | [8] 0.0003 µM | [9] 0.0002 µM

CC(C)C(NC(=O)C(CC(=O)O)NC(=O)C(CCCCN)NC(=O)C(N)CCCN=C(N)N)C(=O)NC(Cc1ccc(O)cc1)C(=O)O (stereo unspecified) (H-RKDVY-OH; configuration not given here)
inactive: [3] | [1] | [4] | [5] | [6] | [7] | [8] | [9]

C=CC1=C(C(=O)O)N2C(=O)[C@@H](NC(=O)C(N=O)c3csc(N)n3)[C@H]2SC1 (stereo partly specified)
inactive: [3] | [1] | [4] | [2] | [5] | [6] | [7] | [8]

CC1(C)C(/C=C/C=C/C=C/C=C2\N(CCCCS(=O)(=O)O)c3ccc4ccccc4c3C2(C)C)=[N+](CCCCS(=O)(=O)[O-])c2ccc3ccccc3c21
inactive: [3] | [1] | [5] | [6] | [7] | [8]

COc1cc2c(C)c3c4c(cc(OC)c(OC)c4c2cc1OC)CCN3C
active: [10] 15.8 µM
inactive: [13] | [12]

COC(=O)CCC(C)C1CCC2C3C(C[C@H](O)C12C)C1(C)CC[C@@H](O)CC1C[C@H]3O (stereo partly specified)
inactive: [13] | [12]

OC[C@H]1O[C@@H](OC[C@H]2O[C@@H](O)[C@H](O)[C@@H](O)[C@@H]2O)[C@H](O)[C@@H](O)[C@@H]1O
inactive: [10] | [12]

O=C(/C=C/c1ccc(O)cc1)c1cccs1
inactive: [13] | [12]
active: [10] 1.26 µM

NC(=O)CCC1NC(=O)C(Cc2ccccc2)NC(=O)C(Cc2ccc(O)cc2)NC(=O)CCSSCC(C(=O)N2CCCC2C(=O)NC(CCCN=C(N)N)C(=O)NCC(N)=O)NC(=O)C(CC(N)=O)NC1=O (stereo unspecified)
not listed: [10] | [11] | [12] | [13] | [14]
inactive: all other assays above
